Measured values taken from PubChem BioAssay (Tox21).
Activity calls are given as the source filed them. Unless noted, the call rests on the fitted dose curve; in most records, active means well fitted curve in the direction sought with a large enough effect in the repeat runs; inconclusive means weak or mixed curves; inactive means no such curve, though single readings can be large; an effect the other way counts as inactive or inconclusive.

Legend:
[1] = qHTS assay for small molecules that induce genotoxicity in human embryonic kidney cells expressing luciferase-tagged ATAD5 (AID 651632); further: nearly all actives have a fitted effect of over 15% in size
Method in brief: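 ATAD5-luc HEK293T, 2,000 cells/well; cpd or DMSO pin-transferred; 16 hr, 37C/5% CO2; Amplite 30 min RT; luminescence.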

[2] = qHTS assay for small molecule agonists of the p53 signaling pathway - cell viability (AID 651633; calls by dose curve; further: nearly all actives have a fitted effect of over 30% in size; further: potency means the concentration at half of the fitted maximal effect)
Method in brief: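 p53RE-bla cells were treated with compound for 16 hours at 37 C. Cytotoxicity was then measured as CellTiter-Glo luminescence after 30 min at room temperature.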

[3] = qHTS assay for small molecules that induce genotoxicity in human embryonic kidney cells expressing luciferase-tagged ATAD5 - cell viability (AID 651634; calls by dose curve; further: nearly all actives have a fitted effect of over 25% in size; further: potency means the concentration at half of the fitted maximal effect)
Method in brief: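 Fluorescence from CellTiter-Fluor, reporting protease activity within live cells, served as the viability read-out. HEK293T cells carrying luciferase-tagged ATAD5 had been treated with compound for 15.5 hr at 37C.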

[4] = qHTS assay to test for compound auto fluorescence at 590 nm (red) in HepG2 cells (AID 720674)
Method in brief: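 Seeding: 2,000 HepG2 cells/well, MEM/10% FBS, overnight 37 C. Dosing: compound vs DMSO. Incubation: 1 hr, 37 C, 5% CO2. Read: fluorescence 540 ex/590 em, Rose Bengal sodium as red reference.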

[5] = qHTS assay to test for compound auto fluorescence at 535 nm (green) in HepG2 cells (AID 720675)
[6] = qHTS assay to test for compound auto fluorescence at 460 nm (blue) in HEK293 cells (AID 720678)
Method in brief: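 Auto fluorescence in the blue band was quantified as triamterene equivalency. HEK293 cells were seeded at 2,000/well, dosed after a 4-5 hr attachment, and kept overnight at 37C before the 405/460 nm reading.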

[7] = qHTS assay to test for compound auto fluorescence at 590 nm (red) in HEK293 cells (AID 720679)
Method in brief: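 Autofluorescence equivalency to Rose Bengal sodium, 540/590nm, in HEK293 cells exposed overnight to 23 nL compound per well.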

[8] = qHTS assay to test for compound auto fluorescence at 535 nm (green) in HEK293 cells (AID 720680)
[9] = qHTS assay to test for compound auto fluorescence at 460 nm (blue) in HEK293 cell free culture (AID 720681)
Method in brief: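 Compounds were added to cell-free DMEM with 10% FBS and fluorescence read directly. The blue channel used 405 nm excitation and 460 nm emission, with triamterene as the reference fluorophore.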

[10] = qHTS assay to test for compound auto fluorescence at 535 nm (green) in HEK293 cell free culture (AID 720682)
Method in brief: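 Cell-free medium (DMEM, 10% FBS) receives compound or DMSO by pintool. Plate read directly at Ex 485/Em 535 nm. Signal converted to fluorescein equivalency.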

[11] = qHTS assay to test for compound auto fluorescence at 590 nm (red) in HEK293 cell free culture (AID 720683)
Method in brief: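 Cell-free wells of DMEM with 10% FBS received compound, and intrinsic fluorescence was read at excitation/emission 540/590 nm. Values expressed as equivalence to Rose Bengal sodium.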

[12] = qHTS assay to test for compound auto fluorescence at 590 nm (red) in HepG2 cell free culture (AID 720684)
Method in brief: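 Compound was pinned into wells holding MEM with 10% FBS and no cells, and red fluorescence was read at Ex/Em 540/590 nm. Signal is expressed as auto fluorescence equivalency relative to Rose Bengal sodium.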

[13] = qHTS assay to test for compound auto fluorescence at 460 nm (blue) in HepG2 cell free culture (AID 720685)
Method in brief: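 Compound (23 nL) or DMSO pinned into cell-free MEM with 10% FBS; blue fluorescence read at 405/460 nm excitation/emission, expressed as auto-fluorescence equivalency to triamterene.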

[14] = qHTS assay to test for compound auto fluorescence at 535 nm (green) in HepG2 cell free culture (AID 720686)
[15] = qHTS assay to test for compound auto fluorescence at 460 nm (blue) in HepG2 cells (AID 720687)
Method in brief: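 HepG2 cells in MEM with 10% FBS, attached overnight at 37 C, were exposed to compound or DMSO for 1 hr at 37 C, 5% CO2. Blue fluorescence was read at 405/460 nm, with triamterene as reference fluorophore.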

[16] = target: Glucocorticoid receptor (Homo sapiens) (UniProt P04150); experiment: qHTS assay to identify small molecule agonists of the glucocorticoid receptor (GR) signaling pathway (AID 720691; active means well fitted activation curve with a large enough effect in the signal ratio in the repeat runs, not every such curve was filed as active; inconclusive means weak or mixed curves, or effect the other way; inactive means no such curve, though single readings can be large or run the other way; the % refers to the signal ratio; further: potency means the concentration at half of the fitted maximal effect); conditions: GR-bla HeLa, beta-lactamase reporter ratio, 18 h; activation: at 62.4 µM (top of the series)
Chain of Glucocorticoid receptor (Homo sapiens) (P04150 whole entry, looked up): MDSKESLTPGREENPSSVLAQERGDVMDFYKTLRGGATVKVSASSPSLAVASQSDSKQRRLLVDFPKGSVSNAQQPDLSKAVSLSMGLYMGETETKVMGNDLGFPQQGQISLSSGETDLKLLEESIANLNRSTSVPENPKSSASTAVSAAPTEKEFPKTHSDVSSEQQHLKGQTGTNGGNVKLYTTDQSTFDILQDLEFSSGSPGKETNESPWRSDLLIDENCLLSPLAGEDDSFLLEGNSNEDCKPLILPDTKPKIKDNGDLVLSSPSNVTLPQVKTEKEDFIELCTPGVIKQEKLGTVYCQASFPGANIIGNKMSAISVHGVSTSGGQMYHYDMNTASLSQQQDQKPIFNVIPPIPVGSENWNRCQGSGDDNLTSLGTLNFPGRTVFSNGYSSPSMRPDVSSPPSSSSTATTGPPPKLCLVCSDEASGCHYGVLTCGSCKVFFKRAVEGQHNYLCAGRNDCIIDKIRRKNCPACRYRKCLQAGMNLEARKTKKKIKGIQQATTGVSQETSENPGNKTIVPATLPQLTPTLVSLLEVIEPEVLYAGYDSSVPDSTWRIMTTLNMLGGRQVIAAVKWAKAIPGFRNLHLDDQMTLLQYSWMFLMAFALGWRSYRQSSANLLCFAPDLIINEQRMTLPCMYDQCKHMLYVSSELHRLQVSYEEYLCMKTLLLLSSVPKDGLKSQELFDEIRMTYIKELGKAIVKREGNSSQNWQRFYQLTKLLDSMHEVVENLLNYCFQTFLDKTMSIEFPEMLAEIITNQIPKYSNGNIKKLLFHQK
Method in brief: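 Fluorescence intensity from LiveBLAzer B/G FRET substrate (2 h, room temperature) reports beta-lactamase expression driven by the glucocorticoid response element in GR-bla HeLa cells after 18 h compound exposure at 37 C.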

[17] = target: Glucocorticoid receptor (Homo sapiens) (UniProt P04150); experiment: qHTS assay to identify small molecule antagonists of the glucocorticoid receptor (GR) signaling pathway (AID 720692; active means well fitted inhibition curve with a large enough effect in the signal ratio in the repeat runs, not every such curve was filed as active; inconclusive means weak or mixed curves, or effect the other way; inactive means no such curve, though single readings can be large or run the other way; the % refers to the signal ratio)
Method in brief: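 HeLa GR-bla cells; cmpd + dex 5 nM final, 18 h 37 C; LiveBLAzer B/G FRET substrate 2 h RT; fluorescence intensity read. Antagonist mode, qHTS.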

[18] = qHTS assay for small molecule disruptors of the mitochondrial membrane potential - cell viability (AID 720634; calls by dose curve; further: nearly all actives have a fitted effect of over 20% in size; further: potency means the concentration at half of the fitted maximal effect)
Method in brief: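 Cells: HepG2, 2,000/well, attached overnight. Compound 1 hr, 37 C/5% CO2. +m-MPI dye, +CellTiter-Glo 30 min RT. Readout: luminescence (ATP).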

[19] = qHTS assay for small molecule disruptors of the mitochondrial membrane potential (AID 720635); further: potency means the concentration at half of the fitted maximal effect
Method in brief: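 HepG2 cells exposed to compound 1 hr at 37C, then Mito-MPS dye 30 min. Ratio read of aggregate (540/590 nm) versus monomer (490/535 nm) fluorescence.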

Measured: Potency

CC(C)CCCCCCCCCCCCCCC(=O)O
active: [2] 61.1 µM
not listed: [18] | [19]
inactive: all other assays above

CCCCCCCC[P+](CCCCCCCC)(CCCCCCCC)CCCCCCCC
active: [2] 12.1 µM | [3] 13.6 µM | [18] 21.6 µM | [19] 0.0963 µM
not listed: [7] | [14] | [16] | [17]
inactive: all other assays above

O=C(c1ccc(F)cc1)C1CCN(CCn2c(=O)[nH]c3ccccc3c2=O)CC1
not listed: [13] | [17] | [19]
inactive: all other assays above

CCCN(CCC)C(=O)C(CCC(=O)OCCCN1CCN(CCOC(=O)Cc2c(C)n(C(=O)c3ccc(Cl)cc3)c3ccc(OC)cc23)CC1)NC(=O)c1ccccc1 (stereo unspecified)
active: [3] 26.6 µM
not listed: [16] | [17] | [19]
inactive: all other assays above

C[C@@H](NCCCc1cccc(C(F)(F)F)c1)c1cccc2ccccc12
active: [2] 18.8 µM | [3] 26.6 µM | [18] 26.6 µM
not listed: [14] | [15] | [16] | [17] | [19]
inactive: all other assays above

CCCCCCCCCCCC[N+](C)(C)CCCCCCCCCCCC
active: [2] 54.5 µM | [18] 30.6 µM | [19] 19.3 µM
not listed: [3] | [16] | [17]
inactive: all other assays above

CCc1cc(SCc2sc(-c3ccc(C(F)(F)F)cc3)nc2CN2CCN(c3ccc(OC)cc3)CC2)ccc1OCC(=O)O
active: [2] 9.69 µM | [3] 48.6 µM | [19] 19.3 µM
not listed: [7] | [16] | [17]
inactive: all other assays above

CCCCCCCCCCCCCCCCCC[N+](C)(C)C
active: [2] 61.3 µM | [3] 61.3 µM | [19] 48.7 µM
not listed: [16] | [17] | [18]
inactive: all other assays above

C[C@]12CCC(=O)C=C1CC[C@@H]1[C@@H]2[C@@H](O)C[C@@]2(C)[C@H]1CC[C@]2(O)C(=O)COC(=O)CCC(=O)O
active: [16] 848 nM [inconclusive]
not listed: [15] | [17] | [19]
inactive: all other assays above

Cc1cc(CCN2CCN(c3nsc4ccccc34)CC2)cc2c1NC(=O)CC2(C)C
active: [2] 43.3 µM | [3] 61.1 µM | [18] 54.5 µM
not listed: [17] | [19]
inactive: all other assays above

CC(C)OC(=O)c1cc2c(OCC(O)CNC(C)(C)C)cccc2[nH]1 (stereo unspecified)
not listed: [7] | [15]
inactive: all other assays above

Clc1ccc2n[nH]nc2c1
not listed: [14] | [17] | [19]
inactive: all other assays above

CC(C)(C)CC(C)(C)c1ccc(O)c(Cc2ccc(Cl)cc2Cl)c1
active: [2] 13.3 µM | [3] 23.7 µM | [19] 1.68 µM
not listed: [7] | [14] | [16] | [17] | [18]
inactive: all other assays above

CN(C)C(=O)C1(N2CCCCC2)CCN(CC[C@@]2(c3ccc(Cl)c(Cl)c3)CN(C(=O)c3ccccc3)CCO2)CC1
active: [2] 64.1 µM | [3] 64.1 µM
not listed: [16] | [17] | [18] | [19]
inactive: all other assays above
